PubChem BioAssay (EPA / NIEHS)
Activity calls are given as the source filed them. Rule for the calls: active = hit-call score of the fitted dose curve at least 0.9, where 1 is the maximum; inactive = score below 0.9.

Tests used:
Conditions in all cases: mRNA level, 48 h; actives raise or lower the signal
[1] = read-out: Early growth response protein 1 (EGR1) transcription factor, EGR1 (gene 1958); experiment: LTEA_HepaRG_EGR1: Life Technologies and Expression Analysis (LTEA) Assay for Early growth response protein 1 (EGR1) transcription factor using HepaRG (AID 2283490)
Summary of the method: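 Differentiated HepaRG cells in serum-free induction medium exposed 48 hours, duplicate, to 8 half-log concentrations up to 100 uM in 0.5% DMSO. EGR1 mRNA measured by TaqMan qRT-PCR, normalized to ACTB, GAPDH, POLR2A; bidirectional fit versus DMSO.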

[2] = read-out: Ezrin (EZR), EZR (gene 7430); experiment: LTEA_HepaRG_EZR: Life Technologies and Expression Analysis (LTEA) Assay for Ezrin (EZR) using HepaRG (AID 2283491)
Summary of the method: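 Gain or loss of EZR mRNA is scored relative to 0.5% DMSO in human HepaRG cultures treated 48 h with test chemicals in duplicate, eight half-log concentrations from 100 uM.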

[3] = read-out: Cytochrome P450 3A7 (Homo sapiens) (UniProt P24462); experiment: LTEA_HepaRG_CYP3A7: Life Technologies and Expression Analysis (LTEA) Assay for CYP3A7 using HepaRG (AID 2283492)
Summary of the method: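 qRT-PCR of CYP3A7 in HepaRG lysates after 48 h treatment; concentration-response (8 points, max 100 uM) analysed bidirectionally relative to 0.5% DMSO controls.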

CYP3A5 (gene 1577) = experiment: LTEA_HepaRG_CYP3A5: Life Technologies and Expression Analysis (LTEA) Assay for CYP3A5 using HepaRG (AID 2283493)
Summary of the method: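 HepaRG plated 48 h, switched to serum-free induction medium, chemicals added 48 h (max 100 uM, half-log, 0.5% DMSO). RNA isolated; CYP3A5 by TaqMan qRT-PCR. Gain/loss vs DMSO.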

[4] = read-out: Fatty Acid-Binding Protein 1 (FABP1), FABP1 (gene 2168); experiment: LTEA_HepaRG_FABP1: Life Technologies and Expression Analysis (LTEA) Assay for Fatty Acid-Binding Protein 1 (FABP1) using HepaRG (AID 2283494)
Summary of the method: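 Differentiated human HepaRG cells exposed 48 h in serum-free induction medium to eight half-log concentrations up to 100 uM (0.5% DMSO), duplicate. FABP1 mRNA by qRT-PCR, normalised to ACTB, GAPDH, POLR2A; bidirectional fitting against DMSO.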

[5] = read-out: Cytochrome P450 4A22 (Homo sapiens) (UniProt Q5TCH4); experiment: LTEA_HepaRG_CYP4A22: Life Technologies and Expression Analysis (LTEA) Assay for Cytochrome P450 4A22 (CYP4A22) using HepaRG (AID 2283495)
Summary of the method: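 Concentration-response (8 points, max 100 uM, 0.5% DMSO) in human HepaRG liver cells after 48 h exposure. CYP4A22 mRNA by TaqMan qRT-PCR with housekeeping-gene normalization.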

[6] = read-out: Cytochrome P450 7A1 (Homo sapiens) (UniProt P22680); experiment: LTEA_HepaRG_CYP7A1: Life Technologies and Expression Analysis (LTEA) Assay for Cytochrome P450 7A1 (CYP7A1) using HepaRG (AID 2283496)
Summary of the method: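 HepaRG cells plated 48 h, then switched to serum-free induction medium and exposed in duplicate for 48 h to 8-point half-log series from 100 uM in 0.5% DMSO. CYP7A1 mRNA by qRT-PCR (TaqMan), normalized to ACTB/GAPDH/POLR2A; bidirectional fit versus DMSO.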

[7] = read-out: Glutathione S-Transferase (GSTA2), GSTA2 (gene 2939); experiment: LTEA_HepaRG_GSTA2: Life Technologies and Expression Analysis (LTEA) Assay for Glutathione S-Transferase (GSTA2) using HepaRG (AID 2283497)
Summary of the method: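 Differentiated human HepaRG cells were exposed in duplicate for 48 h in serum-free induction medium, 8 points from 100 uM top in half-log steps, 0.5% DMSO. GSTA2 mRNA was measured by TaqMan qRT-PCR, normalized to ACTB, GAPDH and POLR2A; bidirectional fit versus DMSO.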

[8] = read-out: Glutamate-cysteine ligase catalytic (GCLC), GCLC (gene 2729); experiment: LTEA_HepaRG_GCLC: Life Technologies and Expression Analysis (LTEA) Assay for Glutamate-cysteine ligase catalytic (GCLC) using HepaRG (AID 2283498)
Summary of the method: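 Differentiated HepaRG cells exposed 48 h in serum-free induction medium, eight-point half-log series topping at 100 uM in 0.5% DMSO, duplicates. GCLC mRNA by qRT-PCR normalized to ACTB, GAPDH and POLR2A, fitted bidirectionally versus DMSO.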

[9] = read-out: growth arrest and DNA damage 45 (GADD45G), GADD45G (gene 10912); experiment: LTEA_HepaRG_GADD45G: Life Technologies and Expression Analysis (LTEA) Assay for growth arrest and DNA damage 45 (GADD45G) using HepaRG (AID 2283499)
Summary of the method: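 Concentration-response in HepaRG: 48 h dosing, 0.5% DMSO, highest level 100 uM. GADD45G expression by qRT-PCR, normalised to endogenous controls; bidirectional fit to DMSO.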

[10] = read-out: Glutamate-cysteine ligase regulatory (GCLM), GCLM (gene 2730); experiment: LTEA_HepaRG_GCLM: Life Technologies and Expression Analysis (LTEA) Assay for Glutamate-cysteine ligase regulatory (GCLM) using HepaRG (AID 2283500)
Summary of the method: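 Cells were plated, cultured 48 h, switched to serum-free induction medium, then dosed in duplicate for 48 h at eight half-log concentrations up to 100 uM. RNA was then profiled by qRT-PCR; gain or loss versus DMSO was fitted.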

[11] = read-out: Glutathione S-transferase M3 (GSTM3), GSTM3 (gene 2947); experiment: LTEA_HepaRG_GSTM3: Life Technologies and Expression Analysis (LTEA) Assay for Glutathione S-transferase M3 (GSTM3) using HepaRG (AID 2283501)
Summary of the method: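 Expression of GSTM3 is determined by qRT-PCR in human liver HepaRG cells treated 48 h with an 8-point half-log range from 100 uM in 0.5% DMSO.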

[12] = read-out: Heat shock 70 kDa protein 1 (HSPA1A), gene 3303; experiment: LTEA_HepaRG_HSPA1A: Life Technologies and Expression Analysis (LTEA) Assay for Heat shock 70 kDa protein 1 (HSPA1A) using HepaRG (AID 2283502)
Summary of the method: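 Readout is HSPA1A transcript level by microfluidic qRT-PCR, normalized to three housekeeping genes and analysed for gain or loss of signal relative to 0.5% DMSO. Human HepaRG cultures received test chemicals for 48 h at up to 100 uM.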

[13] = read-out: Hypoxia-inducible factor 1-alpha (Homo sapiens) (UniProt Q16665); experiment: LTEA_HepaRG_HIF1A: Life Technologies and Expression Analysis (LTEA) Assay for Hypoxia-inducible factor 1 (HIF1A) Trancription factor using HepaRG (AID 2283503)
Summary of the method: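 Differentiated HepaRG cells in serum-free induction medium exposed 48 h, in duplicate, to 8-point half-log series from 100 uM in 0.5% DMSO. HIF1A mRNA measured by TaqMan qRT-PCR, normalized to ACTB/GAPDH/POLR2A, fitted bidirectionally versus DMSO.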

[14] = read-out: 3-Hydroxy-3-Methylglutaryl-CoA Synthase 2 (HMGCS2), HMGCS2 (gene 3158); experiment: LTEA_HepaRG_HMGCS2: Life Technologies and Expression Analysis (LTEA) Assay for 3-Hydroxy-3-Methylglutaryl-CoA Synthase 2 (HMGCS2) using HepaRG (AID 2283504)
Summary of the method: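 This steatosis marker was read as HMGCS2 mRNA change in HepaRG cells treated 48 h with up to 100 uM chemical. Normalisation used housekeeping genes; activity in either direction was fitted relative to 0.5% DMSO vehicle.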

HGF (gene 3082) = experiment: LTEA_HepaRG_HGF: Life Technologies and Expression Analysis (LTEA) Assay for Hepatocyte Growth Facto (HGF) using HepaRG (AID 2283505)
Summary of the method: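 Using HepaRG monolayers kept in 0.5% DMSO, chemicals were tested in duplicate over eight half-log concentrations from 100 uM for 48 h. Endpoint: HGF mRNA change relative to DMSO, normalized to ACTB/GAPDH/POLR2A.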

[15] = read-out: Insulin Like Growth Factor 1 (IGF1), IGF1 (gene 3479); experiment: LTEA_HepaRG_IGF1: Life Technologies and Expression Analysis (LTEA) Assay for Insulin Like Growth Factor 1 (IGF1) using HepaRG (AID 2283506)
Summary of the method: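 HepaRG, plated 48 h, then switched to serum-free induction media; test chemical 8-pt half-log from 100 uM (0.5% DMSO), duplicate, 48 h. Lysis in RLT, TaqMan qRT-PCR, norm. ACTB/GAPDH/POLR2A. Bidirectional fit vs DMSO.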

[16] = read-out: Intercellular Adhesion Molecule 1 (ICAM1), ICAM1 (gene 3383); experiment: LTEA_HepaRG_ICAM1: Life Technologies and Expression Analysis (LTEA) Assay for Intercellular Adhesion Molecule 1 (ICAM1) using HepaRG (AID 2283507)
Summary of the method: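 Using the human liver line HepaRG, compounds are tested in duplicate over 48 h at concentrations up to 100 uM. Expression is determined by TaqMan qRT-PCR, normalized to endogenous controls, and analysed relative to 0.5% DMSO vehicle.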

[17] = read-out: Insulin-like growth factor-binding protein 1 (IGFBP1), IGFBP1 (gene 3484); experiment: LTEA_HepaRG_IGFBP1: Life Technologies and Expression Analysis (LTEA) Assay for Insulin-like growth factor-binding protein 1 (IGFBP1) using HepaRG (AID 2283508)
Summary of the method: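 HepaRG, 48 h, 8 conc. (max 100 uM, half-log), duplicates, 0.5% DMSO. Readout: TaqMan qRT-PCR, ACTB/GAPDH/POLR2A normalisation. Fit: bidirectional vs DMSO.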

[18] = read-out: Interleukin 6 (IL6), IL6 (gene 3569); experiment: LTEA_HepaRG_IL6: Life Technologies and Expression Analysis (LTEA) Assay for Interleukin 6 (IL6) using HepaRG (AID 2283509)
Summary of the method: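 HepaRG cells exposed in duplicate for 48 h to eight half-log concentrations, top 100 uM, in 0.5% DMSO serum-free induction medium. mRNA measured by qRT-PCR, normalized to ACTB, GAPDH and POLR2A. Bidirectional fit versus DMSO.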

Measured: AC50

Hypoxia-inducible factor 1-alpha (Homo sapiens), sequence (Q16665 whole entry, looked up): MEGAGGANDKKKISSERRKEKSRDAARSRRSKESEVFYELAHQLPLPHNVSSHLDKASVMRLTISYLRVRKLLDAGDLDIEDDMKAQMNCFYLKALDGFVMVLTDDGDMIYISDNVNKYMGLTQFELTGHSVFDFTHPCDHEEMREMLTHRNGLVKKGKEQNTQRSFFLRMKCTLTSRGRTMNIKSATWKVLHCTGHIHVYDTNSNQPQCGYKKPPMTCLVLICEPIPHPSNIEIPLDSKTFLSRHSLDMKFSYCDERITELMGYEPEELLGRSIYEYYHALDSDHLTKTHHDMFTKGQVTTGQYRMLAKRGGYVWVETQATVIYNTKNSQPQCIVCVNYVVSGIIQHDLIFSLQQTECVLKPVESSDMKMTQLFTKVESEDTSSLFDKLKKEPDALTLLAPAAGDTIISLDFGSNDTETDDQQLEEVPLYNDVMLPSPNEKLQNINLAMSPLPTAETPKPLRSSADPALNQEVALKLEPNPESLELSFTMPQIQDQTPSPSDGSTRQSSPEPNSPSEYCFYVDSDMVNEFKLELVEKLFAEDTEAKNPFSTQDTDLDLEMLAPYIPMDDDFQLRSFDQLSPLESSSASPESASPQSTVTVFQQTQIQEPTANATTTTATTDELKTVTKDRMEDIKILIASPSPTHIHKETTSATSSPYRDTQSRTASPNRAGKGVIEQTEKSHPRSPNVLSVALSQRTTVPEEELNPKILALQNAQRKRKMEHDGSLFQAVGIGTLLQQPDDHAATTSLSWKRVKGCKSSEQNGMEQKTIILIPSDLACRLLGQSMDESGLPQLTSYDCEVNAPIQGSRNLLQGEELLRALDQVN
Cytochrome P450 3A7 (Homo sapiens), sequence (P24462 whole entry, looked up): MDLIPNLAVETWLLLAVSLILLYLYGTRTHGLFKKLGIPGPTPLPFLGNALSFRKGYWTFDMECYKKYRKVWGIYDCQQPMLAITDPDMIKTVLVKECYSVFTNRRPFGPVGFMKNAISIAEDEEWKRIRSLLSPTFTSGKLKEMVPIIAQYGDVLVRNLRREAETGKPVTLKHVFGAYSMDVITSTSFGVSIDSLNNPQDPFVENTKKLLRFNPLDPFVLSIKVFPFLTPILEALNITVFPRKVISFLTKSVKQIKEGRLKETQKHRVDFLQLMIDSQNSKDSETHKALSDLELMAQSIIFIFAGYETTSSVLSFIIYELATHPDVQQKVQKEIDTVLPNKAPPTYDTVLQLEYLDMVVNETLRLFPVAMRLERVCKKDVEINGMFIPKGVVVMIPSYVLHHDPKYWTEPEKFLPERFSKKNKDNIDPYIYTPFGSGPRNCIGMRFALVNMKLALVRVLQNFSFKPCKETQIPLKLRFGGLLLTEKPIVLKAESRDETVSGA

CNC(=O)CSP(=S)(OC)OC
inactive: all assays above

CCN(CC)C(=O)SCc1ccc(Cl)cc1
active: [4] 15.4 µM
inactive: all other assays above

C[C@H]1[C@H](c2ccc(Cl)cc2)SC(=O)N1C(=O)NC1CCCCC1
active: [2] 77.9 µM | [3] 61.6 µM | [4] 55.8 µM | [5] 47.1 µM | [6] 78.9 µM | [7] 79.3 µM | [8] 67.4 µM | [9] 72.9 µM | [10] 73.5 µM | [14] 38.2 µM | [15] 40.1 µM | [16] 81.3 µM | [17] 75.4 µM | [18] 77.7 µM
inactive: [1] | CYP3A5 (gene 1577) | [11] | [12] | [13] | HGF (gene 3082)
